Experimental data reported in PubChem BioAssay (NCATS).
Values joined by “and” are separate entries in the source; they are usually repeats but may differ in a detail not shown here. Equal values may be shown once. Inconclusive results are not listed. Where a structure was tested more than once in an assay, its records may differ in their call. Active and inactive are the calls of the source. Calls follow the shape of the dose curve; as a rule, active = well fitted curve in the direction sought with a large enough effect; inconclusive = small, poorly fitted or top-dose-only effect, or another doubt; inactive = no such curve, though single readings can be large; an effect the other way counts as inactive or inconclusive.

Key:
[1] = tested on: CRL-7250; assay: Cytotoxic Profiling of Annotated Libraries Using Quantitative High-Throughput Screening (AID 1296008); conditions: Five cell lines viability, CellTiter-Glo ATP luminescence, 48-72 h; max response: stronger effect = lower value; also: nearly all actives have a fitted effect of over 60% in size; as to max response: % is scaled to controls: 0 for no effect and ±100 for the full control effect
Outline: (§1)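 Compounds were pin-transferred onto cells and incubated 48 or 72 hr at 37 degree Celsius, 95% humidity. CellTiter-Glo was added, plates sat 10 min at room temperature, then ATP-coupled luminescence was imaged as the viability read-out.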

[2] = tested on: HEK293; assay: as above; conditions: Five cell lines viability, CellTiter-Glo ATP luminescence, 48-72 h; max response: stronger effect = lower value
Outline: as §1

[3] = tested on: HaCat; assay: as above; conditions: Five cell lines viability, CellTiter-Glo ATP luminescence, 48-72 h; max response: stronger effect = lower value
Outline: as §1

[4] = tested on: KB-3-1; assay: as above; conditions: Five cell lines viability, CellTiter-Glo ATP luminescence, 48-72 h; max response: stronger effect = lower value
Outline: as §1

[5] = tested on: NIH3T3; assay: as above; conditions: Five cell lines viability, CellTiter-Glo ATP luminescence, 48-72 h; max response: stronger effect = lower value
Outline: as §1

[6] = tested on: HACAT; assay: qHTS assay to identify novel small-molecules to repurpose for Merkel cell carcinoma treatment (AID 1296009); conditions: MCC and control cell lines, CellTiter-Glo viability, 72 h; at 44.8 µM (top of the series) unless noted; also: nearly all actives have a fitted effect of over 60% in size
Outline: (§2)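 Viability readout: ATP luminescence (CellTiter-Glo) after 72 hr drug exposure at 37 degree celsius. Dose-response format was 8 points for NPC and 11 points for MIPE; data normalized to in-plate controls.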

[7] = tested on: MCC-13; assay: as above; conditions: MCC and control cell lines, CellTiter-Glo viability, 72 h; series mostly up to 46 µM
Outline: as §2

[8] = tested on: MCC-26; assay: as above; conditions: MCC and control cell lines, CellTiter-Glo viability, 72 h; series mostly up to 46 µM
Outline: as §2

[9] = tested on: MKL-1; assay: as above; conditions: MCC and control cell lines, CellTiter-Glo viability, 72 h; series mostly up to 46 µM
Outline: as §2

[10] = tested on: MKL-2; assay: as above; conditions: MCC and control cell lines, CellTiter-Glo viability, 72 h; series mostly up to 46 µM
Outline: as §2

[11] = tested on: NIH3T3; assay: as above; conditions: MCC and control cell lines, CellTiter-Glo viability, 72 h; at 44.8 µM (top of the series) unless noted
Outline: as §2

[12] = tested on: WaGa; assay: as above; conditions: MCC and control cell lines, CellTiter-Glo viability, 72 h; series mostly up to 46 µM
Outline: as §2

[13] = tested on: C33A; assay: Primary qHTS to identify gynecologic anti-cancer compounds using libraries of approved drugs and bioactive compounds (AID 1345084); conditions: Gynecologic cancer cell panel viability, ATPlite luminescence, 48 h; series mostly up to 57.5 µM; also: nearly all actives have a fitted effect of over 55% in size
Outline: (§3)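 ATP-based viability (ATPlite), 1,000 cells/well, 16 h pre-incubation, 48 h compound at 37 C, 5% CO2, 15 min RT before read.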

[14] = tested on: CAOV3; assay: as above; conditions: Gynecologic cancer cell panel viability, ATPlite luminescence, 48 h; series mostly up to 57.5 µM
Outline: as §3

[15] = tested on: TAB113; assay: qHTS profiling for inhibitors of Plasmodium falciparum proliferation (AID 504749); also: nearly all actives have a fitted effect of over 60% in size; conditions: P. falciparum in erythrocytes, SYBR Green DNA, 72 h; series mostly up to 28.7 µM
Outline: (§4)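 Quantitative HTS: compounds pinned into medium, infected erythrocytes added (0.3% parasitemia, 2.5% hematocrit), 72 h culture at 37 C under 5% CO2. Saponin/Triton lysis with SYBR Green I, overnight RT, then fluorescence read.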

[16] = tested on: TAB165; assay: as above; conditions: P. falciparum in erythrocytes, SYBR Green DNA, 72 h; series mostly up to 28.7 µM
Outline: as §4

[17] = tested on: W2; assay: as above; conditions: P. falciparum in erythrocytes, SYBR Green DNA, 72 h; series mostly up to 28.7 µM
Outline: as §4

[18] = tested on: UISO; assay: qHTS assay to identify novel small-molecules to repurpose for Merkel cell carcinoma treatment (AID 1296009); conditions: MCC and control cell lines, CellTiter-Glo viability, 72 h; series mostly up to 46 µM; also: nearly all actives have a fitted effect of over 60% in size
Outline: as §2

[19] = tested on: TAB109; assay: qHTS profiling for inhibitors of Plasmodium falciparum proliferation (AID 504749); also: nearly all actives have a fitted effect of over 60% in size; conditions: P. falciparum in erythrocytes, SYBR Green DNA, 72 h; series mostly up to 28.7 µM
Outline: as §4

[20] = tested on: HEK293T; assay: qHTS assay to identify novel small-molecules to repurpose for Merkel cell carcinoma treatment (AID 1296009); conditions: MCC and control cell lines, CellTiter-Glo viability, 72 h; at 44.8 µM (top of the series) unless noted; also: nearly all actives have a fitted effect of over 60% in size
Outline: as §2
Potency is read from the fitted curve at half-maximal effect.

Clc1ccc(C(Cn2ccnc2)OCc2c(Cl)cccc2Cl)c(Cl)c1 (stereo not drawn)
23.7 µM (active) and inactive: Potency [12]
active: Potency [2] 7.5 µM
inactive: max response [1] -2.52% | outcome [1] | max response [3] 1.49% | outcome [3] | max response [4] -15.6% and -6.5% and -4.2% | max response [5] -3.81% and -0.381% | outcome [5] | outcome [6] | Potency [7] | Potency [8] | Potency [9] | Potency [10] | outcome [11] | Potency [13] | Potency [14]

CN(c1nccc(=O)[nH]1)C1CCN(c2nc3ccccc3n2Cc2ccc(F)cc2)CC1
inactive: Potency [15] | Potency [16] | max response [1] -35.3% and -24.5% | outcome [1] | max response [2] -109% and 0.851% and -12.1% | max response [3] 0.328% | outcome [3] | max response [5] 0.52% and 4.28% | outcome [5] | outcome [6] | Potency [7] | Potency [8] | Potency [9] | Potency [10] | outcome [11] | Potency [18] | Potency [12] | Potency [13]
active: Potency [17] 12 µM

Cc1ccc(C)c(OCCCC(C)(C)C(=O)O)c1
inactive: Potency [19] | Potency [15] | Potency [16] | Potency [17] | max response [1] -2.44% | outcome [1] | max response [2] 4.9% and 0.17% | max response [3] 3.97% | outcome [3] | max response [5] -1.31% and 0.244% | outcome [6] | Potency [7] | Potency [8] | Potency [9] | Potency [10] | Potency [18] | Potency [12] | Potency [13] | Potency [14]

COc1ccc(C2(C#N)CCC(C(=O)O)CC2)cc1OC1CCCC1 (stereo not drawn)
inactive: Potency [19] | Potency [15] | Potency [16] | Potency [17] | outcome [1] | max response [2] 4.74% | outcome [2] | outcome [3] | max response [4] 6.11% and 7.73% and 2.33% | max response [5] 4.78% and 4.09% | outcome [6] | outcome [20] | Potency [7] | Potency [8] | Potency [9] | Potency [10] | Potency [18] | Potency [12] | Potency [13] | Potency [14]

Cc1cc2cc3c(C)cc(=O)oc3c(C)c2o1
inactive: Potency [19] | Potency [15] | Potency [16] | Potency [17] | max response [1] 4.53% and -2.29% | max response [2] -0.492% | outcome [2] | max response [3] -8.67% | outcome [3] | max response [4] -3.63% | outcome [4] | max response [5] -1.93% | outcome [5] | outcome [6] | outcome [20] | Potency [7] | Potency [8] | Potency [9] | Potency [10] | outcome [11] | Potency [18] | Potency [13] | Potency [14]
inactive and 4.69 µM (active): Potency [12]

CCN(CC)C(=S)SSC(=S)N(CC)CC
active: Potency [1] 105 nM | Potency [2] 59 nM and 313 nM and 841 nM | Potency [3] 11.1 µM | Potency [4] 83.3 nM | Potency [7] 2.09 µM and 111 nM and 944 nM | Potency [8] 1.48 µM and 596 nM | Potency [9] 1.18 µM and 62.4 nM and 422 nM | Potency [10] 1.32 µM and 44.2 nM and 531 nM | Potency [18] 1.05 µM and 70 nM and 473 nM | Potency [12] 935 nM | Potency [14] 7.08 µM
inactive: outcome [1] | max response [4] 0.882% and 32.2%

CC1=C(C)C(=O)C(C(CCCCCC(=O)O)c2ccccc2)=C(C)C1=O (stereo not drawn)
active: Potency [1] 5310 nM
inactive: Potency [19] | Potency [15] | max response [1] 0.243% | max response [2] -12.9% | outcome [2] | max response [3] -5.06% | outcome [3] | max response [4] 6.39% | max response [5] 2.25% | outcome [5] | outcome [6] | outcome [20] | Potency [7] | Potency [8] | Potency [9] | outcome [11] | Potency [18] | Potency [12] | Potency [13] | Potency [14]
23.7 µM (active) and inactive: Potency [10]

O=C(NCC1CCCCN1)c1cc(OCC(F)(F)F)ccc1OCC(F)(F)F (stereo not drawn)
inactive: max response [1] -77.3% | outcome [1] | max response [2] -82.7% | max response [3] -9.94% and -10.2% | max response [4] 3.67% | max response [5] -7.85% | Potency [7] | Potency [8] | Potency [9] | Potency [10] | Potency [18] | Potency [12] | Potency [13] | Potency [14]

CC1=C(C(=O)O)N2C(=O)[C@@H](NC(=O)[C@H](N)C3=CCC=CC3)[C@H]2SC1
inactive: max response [1] -13.1% | outcome [1] | max response [2] -32.9% | outcome [2] | outcome [3] | max response [4] -3.32% | outcome [4] | outcome [5] | outcome [6] | outcome [20] | Potency [7] | Potency [8] | Potency [9] | Potency [10] | outcome [11] | Potency [18] | Potency [12] | Potency [13] | Potency [14]

CC1(C)CCC(C)(C)c2cc(NC(=O)c3ccc(C(=O)O)cc3)ccc21
inactive: Potency [19] | Potency [15] | Potency [16] | Potency [17] | max response [1] 0.132% | max response [2] 2.4% | outcome [2] | max response [3] -6.69% | outcome [3] | max response [4] 33.6% | max response [5] -2.77% | outcome [5] | outcome [6] | outcome [20] | Potency [7] | Potency [8] | Potency [9] | outcome [11] | Potency [18] | Potency [12] | Potency [13]
